An excerpt weighted towards active compounds, which were near 2.8% of everything screened.
FXN GAA850 act: FXN promoter activators, primary screen, cell-based, luciferase luminescence, HEK293 lucGAA850; activation, % at 6 µM; 0.56% of 360,000 active; HEK293 lucGAA850 FXN promoter luciferase reporter, 24 h; percent of 10 µM SAHA response;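 active means activation above the average of all compounds screened plus 3 SD, cutoff fixed separately per campaign, cut at about 7.5% in these data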;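 further: 0% = DMSO wells and 100% = 10 µM SAHA wells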
esBAF inh: Bmi1 luciferase reporter increase in mESCs, primary screen, esBAF inhibitor project, mouse ES cells, Bmi1 luciferase knock-in, single point; 24 h; 100% = twice the neutral-well signal; 2% of 350,000 active; reporter increase, % at 12.5 µM; AID 602393, 2012; in the data active means activation above about 40%; inconclusive means no clear call, values can overlap the other calls;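 further: 0% = median of the plate's neutral control wells and 100% = double that signal; a rise in the Bmi1 reporter signal indicates esBAF inhibition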
MITF act: activators of MITF-driven TRPM1 promoter reporter, primary screen, cell-based, SK-MEL-5, luciferase, single point. 0.75% of 300,000 active. activation, % at 12.5 µM. SK-MEL-5 TRPM1-promoter luciferase, 24 h; % of positive control, neutral wells = 0. AID 588334, 2011;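 active means mean activation of at least 80% with every replicate also reaching 80%; inconclusive means mean reaches 80% but some replicate falls short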;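 further: 0% = neutral control wells and 100% = parthenolide positive control wells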
Wnt bcat act: Wnt/beta-catenin pathway activators, primary screen, cell-based, plate reader, single point; Wnt/beta-catenin reporter cell assay, activator; activation, % at 9.35 µM; 1.2% of 300,000 active; AID 743398, 2014; in the data active means activation above about 30%, passing the limit was not always enough; inconclusive means no clear call, values can overlap the other calls;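 further: 0% = neutral control wells and 100% = positive control wells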
The depositor's hits bear a star; ? = inconclusive; . = no result shown.

SMILES	FXN GAA850 act	esBAF inh	MITF act	Wnt bcat act
COc1ccc(/C=C/C(=O)Oc2cccc(/C=N/NC(=O)c3cccc(F)c3)c2)cc1	-1	45*	.	.
COc1ccc(Cc2nc3ccc(C(=O)NC(C)C)cc3o2)cc1	4	51*	.	27
O=C(Nc1ccc(Br)cc1)c1ccccc1Br	3	78*	101*	8
CC(C)(C)c1cc(C(=O)Nc2ccccc2)ccn1	-2	19	.	-3
CCOc1ccc(N2C(=O)c3ccccc3NC2(C)CC)cc1 (centres undefined)	1	18	124*	?
O=C(Nc1ccc(N2CCN(C(=O)c3ccco3)CC2)cc1)c1ccccc1F	1	.	18	.
C(=N\Nc1nncc2ccccc12)/c1ccccc1	2	38	39	38*
COc1ccccc1NC(=O)N[C@@H]1CC[C@@H](CC(=O)N[C@H](C)c2ccccc2)O[C@@H]1CO	.	4	.	.
c1ccc(-c2nn[nH]n2)cc1	1	.	-5	0
CCc1nnc(NC(=O)CSc2nc3c(cc2C#N)CCC3)s1	2	-8	45	70*
COC(=O)[C@H]1[C@H](CO)[C@H]2Cn3c(ccc(C4=CCCC4)c3=O)[C@H]2N1C(=O)C1CCC1	.	1	.	.
Cc1cnc(NC(=O)C2CCC(C(C)(C)C)CC2)s1 (centres undefined)	3	34	52	12
Cc1ccc2nc(NC(=S)NC(=O)c3cccs3)sc2c1	3	51*	21	.
CCn1cc(CNC(=O)c2ccc3nc(Cc4ccccc4F)oc3c2)cn1	1	36	22	-5
C/C=C/c1cnc2c(c1)C(=O)N([C@@H](C)CO)C[C@@H](C)[C@H](CN(C)C(=O)Nc1ccc(OC)cc1)O2	.	1	.	.
O=C(C[C@@H]1C=C[C@@H](NC(=O)Nc2ccc(F)cc2)[C@H](CO)O1)NCc1cccc(F)c1	.	-2	.	.
C[C@@H]1CN([C@@H](C)CO)C(=O)Cc2cc(NS(C)(=O)=O)ccc2O[C@@H]1CN(C)Cc1ccc(-c2ccccc2)cc1	.	1	.	.
Cn1c(-c2ccc(F)cc2)cnc1SCC(=O)N1CCCCC1	-3	-9	.	35*
CS(=O)(=O)Nc1ccc2c(c1)[C@H]1C[C@H](CC(=O)NCc3ccccc3F)O[C@H](CO)[C@H]1O2	.	1	.	.
COc1ccc(CC(N)c2csc(NC(=O)Nc3ccccc3C(C)C)n2)cc1 (centres undefined)	0	-3	.	-2
O=C(NC1CCCC1)C(c1ccco1)N(C(=O)c1ccco1)c1ccccc1 (centres undefined)	3	3	-4	0
Cc1ccc(NC(=O)N2C(=O)C3(OCCO3)c3ccccc32)cc1	3	58*	71	.
O=C(C=Cc1ccc2c(c1)OCO2)c1ccccc1	3	50*	68	2
Cc1cccc(NC(=O)CSc2nc3ccccc3o2)c1	2	47*	.	.
Cc1csc(NC(=O)c2ccc(N3CCCC3=O)cc2)n1	-5	.	-41	35*
SMILES	FXN GAA850 act	esBAF inh	MITF act	Wnt bcat act
CCOc1ccc2nc(N3CCCCCC3)sc2c1	3	3	64	21
CC(=O)c1c(C)[nH]c(C(=O)Nc2ccc(C)cc2Br)c1C	4	86*	?	26
Cc1ccc(C)c(OCc2cc(C(=O)N3CCOCC3)no2)c1	5	50*	74	15
Cc1ccc(C(=O)NCCCc2ccccc2)s1	3	.	87*	53*
COc1ccc(S(=O)(=O)Nc2ccc3c(c2)C(=O)N([C@H](C)CO)C[C@@H](C)[C@@H](CN(C)S(=O)(=O)c2c(C)noc2C)OCCCC[C@H](C)O3)cc1	.	11	.	.
COc1ccc(C(=O)Nc2ccc(C3CC3(Cl)Cl)cc2)cc1 (centres undefined)	2	91*	37	-1
CN(C)C(=O)C#Cc1ccccc1	2	.	.	-3
Cc1nn(C)cc1/C=N/NC(=S)Nc1ccccc1	3	69*	.	40*
COc1ccc(-n2nc([N+](=O)[O-])c(=NCc3ccco3)n2O)cc1	4	-1	15	43*
O=C(N/N=C/c1c[nH]c2ccccc12)c1sc2ccccc2c1Cl	1	60*	38	.
CCOC(=O)Cc1ccc2sc(-c3ccccc3)nc2c1	6	69*	20	.
COc1ccc(-c2csc(-n3cccn3)n2)cc1	2	68*	?	33*
C[C@@H]1CN([C@H](C)CO)S(=O)(=O)c2ccc(-c3ccc(C(=O)N(C)C)cc3)cc2O[C@H]1CN(C)Cc1ccccc1C(=O)O	.	3	.	.
COc1ccc(NC(=O)Nc2ccc3c(c2)C(=O)N([C@@H](C)CO)C[C@@H](C)[C@H](CN(C)C(=O)Nc2ccc(C(F)(F)F)cc2)OCCCC[C@H](C)O3)cc1	.	-1	.	.
O=C(NC(=S)Nc1cccc2[nH]ncc12)c1ccccc1	-4	14	61	21
C[C@@H]1CCCCO[C@@H](CN(C)CC2CCCCC2)[C@@H](C)CN([C@@H](C)CO)C(=O)c2cc(NC(=O)CCC(F)(F)F)ccc2O1	.	-3	.	.
CO[C@H]1CN(C)C(=O)c2ccc(NC(=O)c3ccc(F)cc3)cc2OC[C@H](C)N(C(=O)CN(C)C)C[C@@H]1C	.	-2	.	.
Cc1ccc(-c2nc3ccccc3[nH]2)cc1NC(=O)/C=C/c1ccco1	-3	23	44	.
CCCCn1cnc2cc(NCc3cccc(OC)c3O)ccc21	1	27	21	3
O=C(Nc1ccccc1Cl)c1ccccc1Cl	2	14	32	0
Nc1c(C(=O)c2ccccc2)oc2ccccc12	5	10	5	5
NCCNC(=O)c1c(NC(=O)c2ccccc2)sc2c1CCCC2	5	68*	32	1
COc1ccc(CCNC2CC(=O)N(CCc3ccccc3)C2=O)cc1OC (centres undefined)	-1	6	4	42*
COc1ccc(NC(=O)c2ccco2)cn1	0	-8	26	1
C/C(=C\C(=O)Nc1cc(C)on1)c1ccccc1	1	?	82*	.
SMILES	FXN GAA850 act	esBAF inh	MITF act	Wnt bcat act
O=S(=O)(c1ccccc1)N1CC[C@@H]2[C@H](CO)Nc3ccc(-c4ccccc4F)cc3[C@@H]21	.	-3	.	.
COc1ccccc1-c1nn2c(-c3ccco3)nnc2s1	6	65*	134*	1
N#C/C(=C\c1ccc2c(c1)OCCO2)C(=O)Nc1ccc(C(=O)O)cc1	2	61*	23	15
Cc1c(C(=O)NCc2cccnc2)sc2nc(-c3ccc(F)cc3)cn12	1	66*	.	0
COc1ccc(Nc2nnc(Cc3ccncc3)c3ccccc23)c(OC)c1	1	52*	4	1
Cc1cccc(-c2nc(C#N)c(N3CCCCCC3)o2)c1	4	73*	66	.

Screens as filed in PubChem.
